Experimental data from PubChem BioAssay AID521 (Sanford-Burnham Center for Chemical Genomics, 2006).
In all, about 110,000 compounds went through this assay and about 730 (0.66%) were called active. Many of the other results were omitted from the sample, so actives are more common in it than they were. Unmarked numbers belong to inactive results. Rule as the data show it: active = inhibition above about 50%; inconclusive = no clear call, values can overlap the other calls; inactive = below that.

molecular target: Tyrosine-protein phosphatase non-receptor type 7 (Homo sapiens) (UniProt P35236); test: inhibitors of human HePTP phosphatase, primary screen, biochemical, absorbance, leukemia target (AID 521); conditions: recombinant HePTP phosphatase activity, OD absorbance; at 20 µM; hits give high values;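 also: plate controls were vehicle for no effect and reference inhibitor for full effect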
Sequence (P35236 whole entry, looked up): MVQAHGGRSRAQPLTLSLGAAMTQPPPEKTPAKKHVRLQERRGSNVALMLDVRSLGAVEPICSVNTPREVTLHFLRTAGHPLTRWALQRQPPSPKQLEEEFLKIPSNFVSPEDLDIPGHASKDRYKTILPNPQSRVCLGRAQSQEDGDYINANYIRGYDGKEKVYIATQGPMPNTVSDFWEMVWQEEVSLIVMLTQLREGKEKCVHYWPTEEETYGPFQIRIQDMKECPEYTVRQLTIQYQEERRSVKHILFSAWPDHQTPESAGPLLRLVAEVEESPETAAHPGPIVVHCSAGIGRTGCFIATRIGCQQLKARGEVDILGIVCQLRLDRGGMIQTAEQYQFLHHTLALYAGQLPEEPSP

SMILES	inhibition
Cc1ccc(N(Cc2ccc(C(=O)N3CCCCC3)cc2)S(C)(=O)=O)cc1C	13.9%
COc1cc(/C=C2\SC(=S)NC2=O)cc(Br)c1OCc1c(C)no[n+]1[O-]	-10.3%
COC(=O)c1sc(NC(=O)C(Sc2ccccc2)c2ccccc2)c(C#N)c1C (stereo unspecified)	10.9%
O=C1/C(=C/c2ccc(-c3ccc(Cl)cc3C(=O)O)o2)Sc2ccccc21	99% (active)
CCCOc1ccc(N2C(=O)CC(NCCc3ccc(Cl)cc3)C2=O)cc1 (stereo unspecified)	-18.1%
Cc1cc(Cl)ccc1OCC(=O)O/N=C(\N)c1ccncc1	-14.4%
CCCCOc1ccc(C(=O)NCc2ccco2)cc1	6%
CC(=O)c1ccc(NS(=O)(=O)c2ccccc2[N+](=O)[O-])cc1	3%
Cc1cc2oc(=O)cc(C)c2cc1NC(=O)c1ccccc1	-31.1%
O=C(CCCN1C(=O)/C(=C/c2ccccc2)SC1=S)Nc1ccccc1C(=O)O	10.4%
O=C1Nc2ccccc2/C1=N\N=C\c1c(F)cccc1Cl	14%
CCOCC(=O)Nc1sc2c(c1C(=O)OCC)CCCC2	3.2%
O=C(O)c1cc(-c2ccc(C=C3C(=O)c4ccccc4C3=O)o2)ccc1O	102% (active)
O=C(N=Nc1c(O)[nH]c2ccc([N+](=O)[O-])cc12)c1cccc(Br)c1	56.4% (active)
N/C(=C\C(=O)/C=C\c1ccccc1)C(Cl)(Cl)Cl	-0.8%
Cc1ccc(C(=O)N/C(=C\c2sccc2C)C(=O)NCC(C)C)cc1	8.2%
Cc1ccc(/C=N/NC(=O)C2CC(=O)N(c3ccc(Cl)cc3)C2)cc1 (stereo unspecified)	4.9%
Nn1c(NCc2ccccc2)nc2ccccc21	-4.8%
COc1ccc(NC(=O)c2cccc(N3C(=O)c4ccc(C(=O)Nc5ccc(OC)cc5)cc4C3=O)c2)cc1	-8.7%
O=c1oc2c3c4c(cc2cc1CCO)CCCN4CCC3	11.1%
Cc1oc2ccc(OCC(=O)c3ccccc3)cc2c1C(=O)O	6.3%
